Laboratory results from PubChem BioAssay (EPA / NIEHS).
Where “and” joins values, the source holds several entries; their conditions need not be identical. Equal entries are not always repeated. The source holds several records for some structures; these can differ, active in one and inactive in another. Calls of active or inactive are those of the source. How the source made its calls: active means hit-call score of the fitted dose curve at least 0.9, where 1 is the maximum; inactive means score below 0.9.

Experiments:
[1] = BSK_3C_VCAM1: BioMAP Diversity Plus: 3C Assay for Vascular cell adhesion molecule 1 (VCAM1) Biomarker Activity (AID 2282999); details: BioMAP 3C HUVEC, VCAM1 ELISA, cytokine-stimulated; actives raise or lower the signal
Outline: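 Human umbilical vein endothelial cells (3C system), biomarker read by ELISA 24 h after dosing; bidirectional fit against DMSO baseline. Cytotoxicity tracked by SRB total-protein staining in parallel cultures at biomarker time.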

[2] = BSK_3C_Proliferation: Cell Proliferation Assessment in the BioMAP Diversity Plus: 3C Assay (AID 2283006); details: primary human endothelial cells (HUVEC);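 on AC50: potency may reflect either rise or fall in cell number versus DMSO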
Outline: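 Subconfluent HUVEC (3C system) cultured with chemical; relative cell number read at 48 h by sulforhodamine B total-protein staining (0.1% SRB after 10% TCA fixation, 560 nm). Bidirectional fit relative to DMSO.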

[3] = read-out: E-selectin (Homo sapiens) (UniProt P16581); test: BSK_3C_Eselectin: BioMAP Diversity Plus: 3C Assay for Eselectin Biomarker Activity (AID 2283015); details: primary human endothelial cells (HUVEC); actives raise or lower the signal
Outline: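 ELISA read-out of E-selectin on endothelial monolayers after 24 h chemical treatment. Human umbilical vein primary cells served as the system, with DMSO defining baseline activity for bidirectional fitting.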

[4] = read-out: Matrix Metallopeptidase 1 (MMP1), MMP1 (gene 4312); test: BSK_BE3C_MMP1: BioMAP Diversity Plus: BE3C Assay for Matrix Metallopeptidase 1 (MMP1) Biomarker Activity (AID 2283024); details: primary human bronchial epithelial cells; actives raise or lower the signal
Outline: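 Human primary bronchial epithelial cells (BE3C system) dosed for 24 h; MMP-1 quantified by ELISA. Bidirectional fit against DMSO; cytotoxicity tracked in parallel cultures by SRB total-protein staining.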

[5] = BSK_3C_Vis: BioMAP Diversity Plus: 3C Assay for Morphology Visualization (AID 2283025); details: primary human endothelial cells (HUVEC);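 further: fitted both ways so gain or loss versus DMSO counts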;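 on AC50: light microscopy image of cell morphology used as background control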
Outline: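 Human umbilical vein endothelial cell morphology was inspected by light microscopy 24 h after chemical dosing; scored bidirectionally relative to DMSO.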

[6] = BSK_BE3C_SRB: Viability Assessment in the BioMAP Diversity Plus: BE3C Assay (AID 2283028); details: primary human bronchial epithelial cells
Outline: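 Cells (human bronchial epithelial, primary) are treated with chemicals, and after 24 h the parallel cultures are fixed in 10% TCA. These are then stained with 0.1% SRB and read at 560 nm. Gain or loss of signal is fitted relative to DMSO.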

[7] = read-out: Vascular endothelial growth factor receptor 2 (Homo sapiens) (UniProt P35968); test: BSK_4H_VEGFRII: BioMAP Diversity Plus: 4H Assay for Vascular endothelial growth factor receptor 2 (VEGFR2) Biomarker Activity (AID 2283031); details: primary human endothelial cells (HUVEC); actives raise or lower the signal
Outline: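 ELISA read-out of VEGFRII in primary human umbilical vein endothelium, taken 24 h after chemical treatment. Responses are expressed relative to DMSO, with bidirectional fitting.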

[8] = read-out: Human Leukocyte Antigen - DR isotype (HLADR), HLA-DRA (gene 3122); test: BSK_BE3C_HLADR: BioMAP Diversity Plus: BE3C Assay for Human Leukocyte Antigen - DR isotype (HLADR) Biomarker Activity (AID 2283032); details: primary human bronchial epithelial cells; actives raise or lower the signal
Outline: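 Human primary bronchial epithelial cells (BE3C system) exposed to compound for 24 hours; cell-surface HLA-DR measured by ELISA, fitted bidirectionally relative to DMSO. Total protein by SRB in parallel cultures tracked cytotoxicity.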

[9] = read-out: Vascular cell adhesion molecule 1 (VCAM1), VCAM1 (gene 7412); test: BSK_4H_VCAM1: BioMAP Diversity Plus: 4H Assay for Vascular cell adhesion molecule 1 (VCAM1) Biomarker Activity (AID 2283033); details: primary human endothelial cells (HUVEC); actives raise or lower the signal
Outline: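 Primary human umbilical vein endothelial cells, 4H stimulation system, treated for 24 h; cell-surface VCAM-1 quantified by ELISA. Bidirectional fitting against DMSO; cytotoxicity tracked by SRB total-protein staining in parallel cultures.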

[10] = read-out: Interferon-gamma inducible Protein 10 (IP10), CXCL10 (gene 3627); test: BSK_BE3C_IP10: BioMAP Diversity Plus: BE3C Assay for Interferon-gamma inducible Protein 10 (IP10) Biomarker Activity (AID 2283034); details: primary human bronchial epithelial cells; actives raise or lower the signal
Outline: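 Primary human bronchial epithelial cells, with IP-10 measured by ELISA 24 hours after chemical dosing. Bidirectional fit against DMSO; cytotoxicity checked by SRB total protein staining in parallel cultures.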

[11] = read-out: Transforming growth factor beta 1 (TGFb1), TGFB1 (gene 7040); test: BSK_BE3C_TGFb1: BioMAP Diversity Plus: BE3C Assay for Transforming growth factor beta 1 (TGFb1) Biomarker Activity (AID 2283036); details: primary human bronchial epithelial cells; actives raise or lower the signal
Outline: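 Primary human bronchial epithelial cells dosed with chemical; TGF-b1 measured by ELISA 24 h after dosing. Bidirectional curve fitting against DMSO negative control; SRB total-protein staining in parallel cultures gauged cytotoxicity.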

[12] = read-out: Urokinase-type plasminogen activator receptor (uPAR), PLAUR (gene 5329); test: BSK_BE3C_uPAR: BioMAP Diversity Plus: BE3C Assay for Urokinase-type plasminogen activator receptor (uPAR) Biomarker Activity (AID 2283039); details: primary human bronchial epithelial cells; actives raise or lower the signal;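 further: uPAR protein level measured by ELISA on the cells; cells exposed to compound for one day before measurement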
Outline: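 Primary human bronchial epithelial cells dosed for 24 h; uPAR quantified by ELISA with bidirectional fitting against DMSO. Overt cytotoxicity assessed in parallel cultures by SRB total-protein staining (0.1% SRB, 560 nm).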

[13] = read-out: Interleukin-6 (IL6), IL6 (gene 3569); test: BSK_CASM3C_IL6: BioMAP Diversity Plus: CASM3C Assay for Interleukin-6 (IL6) Biomarker Activity for (AID 2283040); details: primary human coronary artery smooth muscle cells; actives raise or lower the signal
[14] = read-out: Monocyte Chemoattractant Protein-1 (MCP1), CCL2 (gene 6347); test: BSK_CASM3C_MCP1: BioMAP Diversity Plus: CASM3C Assay for Monocyte Chemoattractant Protein-1 (MCP1) Biomarker Activity (AID 2283046); details: primary human coronary artery smooth muscle cells; actives raise or lower the signal
[15] = read-out: Interleukin-1 alpha (IL1a), IL1A (gene 3552); test: BSK_LPS_IL1a: BioMAP Diversity Plus: LPS Assay for Interleukin-1 alpha (IL1a) Biomarker Activity (AID 2283080); details: primary human HUVEC with PBMC; actives raise or lower the signal
Outline: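 ELISA read-out of IL-1 alpha from a human primary vascular co-culture (endothelium plus PBMC) under LPS, sampled 24 hours post-dosing. Activity was fitted in both directions relative to DMSO controls.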

[16] = read-out: Monocyte Chemoattractant Protein-1 (MCP1), CCL2 (gene 6347); test: BSK_LPS_MCP1: BioMAP Diversity Plus: LPS Assay for Monocyte Chemoattractant Protein-1 (MCP1) Biomarker Activity (AID 2283081); details: primary human HUVEC with PBMC; actives raise or lower the signal;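 on AC50: secreted MCP-1 protein quantified by ELISA in culture supernatant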
Outline: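 Human endothelial–PBMC co-cultures were dosed with chemical, then LPS-driven MCP-1 levels were quantified by ELISA at 24 h. Activity in either direction was fitted versus DMSO negative control.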

[17] = BSK_LPS_PGE2: BioMAP Diversity Plus: LPS Assay for Prostaglandin E2 (PGE2) Biomarker Activity (AID 2283082); details: primary human HUVEC with PBMC; actives raise or lower the signal;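 on AC50: secreted prostaglandin E2 measured by ELISA in LPS-stimulated co-culture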
Outline: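 HUVEC plus human PBMC co-culture stimulated with LPS; secreted PGE2 quantified by ELISA 24 h after chemical dosing. Activity fitted bidirectionally against DMSO baseline; parallel SRB staining (0.1% SRB after 10% TCA fixation, 560 nm) flags overt cytotoxicity.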

[18] = read-out: Tumor necrosis factor (Homo sapiens) (UniProt P01375); test: BSK_LPS_TNFa: BioMAP Diversity Plus: LPS Assay for Tumour Necrosis Factor alpha (TNFa) Biomarker Activity (AID 2283085); details: primary human HUVEC with PBMC; actives raise or lower the signal
Outline: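 Human umbilical vein endothelial cells co-cultured with PBMC and stimulated with LPS. TNFa was measured by ELISA 24 h after chemical dosing, fitted bidirectionally relative to DMSO.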

[19] = read-out: Monocyte Chemoattractant Protein-1 (MCP1), CCL2 (gene 6347); test: BSK_SAg_MCP1: BioMAP Diversity Plus: SAg Assay for Monocyte Chemoattractant Protein-1 (MCP1) Biomarker Activity (AID 2283090); details: primary human HUVEC with PBMC; actives raise or lower the signal
Outline: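 MCP-1 levels in the endothelial–PBMC SAg co-culture were quantified by ELISA at 24 h post-dosing; both increases and decreases versus DMSO scored. Cytotoxicity monitored by SRB total protein in parallel cultures.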

[20] = read-out: Monokine induced gamma interferon (MIG), CXCL9 (gene 4283); test: BSK_SAg_MIG: BioMAP Diversity Plus: SAg Assay for Monokine induced gamma interferon (MIG) Biomarker Activity (AID 2283092); details: primary human HUVEC with PBMC; actives raise or lower the signal
Outline: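 ELISA readout of MIG/CXCL9; primary human umbilical vein endothelial cells co-cultured with peripheral blood mononuclear cells; 24 h post-dose; gain/loss fit vs DMSO baseline.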

Measured: AC50

Chain of Tumor necrosis factor (Homo sapiens) (P01375 whole entry, looked up): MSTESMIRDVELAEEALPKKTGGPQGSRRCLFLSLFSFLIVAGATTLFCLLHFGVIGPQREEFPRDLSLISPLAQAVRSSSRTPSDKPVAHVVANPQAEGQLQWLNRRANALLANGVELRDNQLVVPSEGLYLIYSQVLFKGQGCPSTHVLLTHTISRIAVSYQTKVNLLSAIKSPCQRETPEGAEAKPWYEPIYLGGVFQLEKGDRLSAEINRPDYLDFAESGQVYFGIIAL
Chain of E-selectin (Homo sapiens) (P16581 whole entry, looked up): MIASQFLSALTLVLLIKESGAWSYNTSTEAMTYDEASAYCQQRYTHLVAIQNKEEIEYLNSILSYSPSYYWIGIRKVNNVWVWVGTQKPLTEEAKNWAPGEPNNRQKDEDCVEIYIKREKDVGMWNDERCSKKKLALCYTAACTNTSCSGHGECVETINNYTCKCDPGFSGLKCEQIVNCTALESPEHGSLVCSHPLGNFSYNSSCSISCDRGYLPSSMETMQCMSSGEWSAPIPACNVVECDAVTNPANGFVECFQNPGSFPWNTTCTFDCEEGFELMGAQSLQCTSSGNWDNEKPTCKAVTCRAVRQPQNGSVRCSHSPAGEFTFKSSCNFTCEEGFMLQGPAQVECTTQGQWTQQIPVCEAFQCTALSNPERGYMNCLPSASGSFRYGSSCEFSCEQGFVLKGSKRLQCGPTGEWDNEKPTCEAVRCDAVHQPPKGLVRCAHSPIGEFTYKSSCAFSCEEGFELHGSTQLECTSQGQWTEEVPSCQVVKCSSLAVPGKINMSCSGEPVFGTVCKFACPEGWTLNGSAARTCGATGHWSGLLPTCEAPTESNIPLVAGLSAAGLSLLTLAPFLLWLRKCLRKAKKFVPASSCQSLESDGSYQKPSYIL

CC(C)(C)C(=O)CCl
active: [1] 20 µM | [2] 16.9 µM | [3] 20 µM | [8] 20 µM | [9] 25.7 µM | [15] 33.9 µM
inactive: all other assays above

O=C1C=CC(=O)C=C1
inactive: [5] | [6] | [7] | [8] | [11] | [12] | [13] | [14] | [15] | [16] | [17] | [19] | [20]
active: [1] 13.8 µM and 20 µM | [2] 26.2 µM and 6.35 µM | [3] 13.4 µM and 8.64 µM | [4] 5.14 µM and 4.77 µM | [5] 8.8 µM | [8] 27 µM | [9] 16.1 µM and 20 µM | [10] 16.3 µM and 30.9 µM | [15] 30.6 µM | [16] 32.6 µM | [17] 31.7 µM | [18] 31.7 µM and 18.7 µM | [19] 31.4 µM | [20] 35.6 µM

O=S(=O)(c1ccccc1)c1ccccc1
inactive: all assays above

COCC(=O)N(c1c(C)cccc1C)N1CCOC1=O
inactive: all assays above

O=C(CCl)c1ccccc1
inactive: [4] | [6] | [7] | [11] | [12]
active: [1] 3.06 µM | [2] 6.81 µM | [3] 6.97 µM | [5] 4.12 µM | [8] 30.4 µM | [9] 3.54 µM | [10] 29.9 µM | [13] 12.7 µM | [14] 12.5 µM | [15] 3.72 µM | [16] 6.34 µM | [17] 5.38 µM | [18] 4.58 µM | [19] 6.73 µM | [20] 8.77 µM
